Measured values: PubChem BioAssay AID1159580 (chemical genetic matrix, 2015)
Values joined by “and” are separate entries in the source; they are usually repeats but may differ in a detail not shown here. Equal values may be shown once. Among all 5,500 compounds or so, about 2,000 (36%) were called active. Not shown: some 18% with an inconclusive outcome. No stated cut-off is given here; in the data, active means normalized growth mostly below about 0.91 (no sharp cut-off); inconclusive means no clear call, values can overlap the other calls; inactive means mostly above about 0.92. Some of the results follow.

Assay: chemical genetic growth profiling, strain panel (AID 1159580);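 further: tested at 20 µM; growth read once vehicle control cultures reached saturation at 30 °C; 1 = growth at the plate median or of vehicle wells; lower values mean less growth of the strain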
Settings: growth OD

Measured: normalized growth

NC(=O)c1cccc(N)c1
inactive: S. cerevisiae deletion strains, locus YJR043C, strain POL32, hits give low values 1.01 | S. cerevisiae deletion strains, locus YJR075W, strain HOC1, hits give low values 1.01 | S. cerevisiae deletion strains, locus YKL009W, strain mrt4, hits give low values 0.996 | S. cerevisiae deletion strains, locus YKL068W, hits give low values 0.993 | S. cerevisiae deletion strains, locus YKL085W, strain MDH1 (second series), hits give low values 1 | S. cerevisiae deletion strains, locus YKL085W, strain MDH1, hits give low values 1 | S. cerevisiae deletion strains, locus YKL160W, strain elf1, hits give low values 0.984 | S. cerevisiae deletion strains, locus YKL190W, strain CNB1, hits give low values 1.02 | S. cerevisiae deletion strains, locus YKR001C, strain vps1, hits give low values 0.996 | S. cerevisiae deletion strains, locus YKR026C, strain gcn3, hits give low values 0.977 | S. cerevisiae deletion strains, locus YKR091W, strain srl3, hits give low values 0.977 | S. cerevisiae deletion strains, locus YLL001W, strain dnm1, hits give low values 0.93 | S. cerevisiae deletion strains, locus YLL026W, hits give low values 0.984 | S. cerevisiae deletion strains, locus YLL041C, strain sdh2, hits give low values 0.97 | S. cerevisiae deletion strains, locus YLR027C, strain aat2, hits give low values 0.997 | S. cerevisiae deletion strains, locus YLR039C, strain RIC1, hits give low values 1 | S. cerevisiae deletion strains, locus YLR058C, strain SHM2, hits give low values 1.01 | S. cerevisiae deletion strains, locus YLR102C, strain apc9, hits give low values 0.998 | S. cerevisiae deletion strains, locus YLR221C, strain rsa3, hits give low values 0.962 | S. cerevisiae deletion strains, locus YLR258W, strain gsy2, hits give low values 0.972 | S. cerevisiae deletion strains, locus YLR262C, strain YPT6 (second series), hits give low values 0.966 | S. cerevisiae deletion strains, locus YLR262C, strain YPT6, hits give low values 1.01 | S. cerevisiae deletion strains, locus YLR268W, strain sec22, hits give low values 0.996 | S. cerevisiae deletion strains, locus YLR320W, strain mms22, hits give low values 0.988 | S. cerevisiae deletion strains, locus YLR330W, strain CHS5, hits give low values 1.01 | S. cerevisiae deletion strains, locus YLR342W, strain FKS1 (second series), hits give low values 1.01 | S. cerevisiae deletion strains, locus YLR342W, strain FKS1, hits give low values 0.942 | S. cerevisiae deletion strains, locus YLR357W, strain rsc2, hits give low values 0.976 | S. cerevisiae deletion strains, locus YLR370C, strain arc18, hits give low values 0.941 | S. cerevisiae deletion strains, locus YLR371W, strain rom2, hits give low values 1 | S. cerevisiae deletion strains, locus YLR384C, strain iki3, hits give low values 0.992 | S. cerevisiae deletion strains, locus YLR418C, strain cdc73, hits give low values 1.01 | S. cerevisiae deletion strains, locus YML016C, strain PPZ1, hits give low values 1 | S. cerevisiae deletion strains, locus YML032C, strain rad52, hits give low values 0.993 | S. cerevisiae deletion strains, locus YML120C, strain ndi1, hits give low values 0.994 | S. cerevisiae deletion strains, locus YML124C, strain tub3, hits give low values 0.995 | S. cerevisiae deletion strains, locus YMR058W, strain fet3, hits give low values 0.965 | S. cerevisiae deletion strains, locus YMR078C, strain ctf18, hits give low values 0.999 | S. cerevisiae deletion strains, locus YMR125W, strain sto1, hits give low values 0.976 | S. cerevisiae deletion strains, locus YMR129W, hits give low values 1.01 | S. cerevisiae deletion strains, locus YMR205C, strain PFK2, hits give low values 0.991 | S. cerevisiae deletion strains, locus YMR223W, strain ubp8, hits give low values 0.993 | S. cerevisiae deletion strains, locus YMR231W, strain pep5, hits give low values 0.984 | S. cerevisiae deletion strains, locus YMR263W, strain SAP30, hits give low values 1.02 | S. cerevisiae deletion strains, locus YMR307W, strain GAS1, hits give low values 1.02 | S. cerevisiae deletion strains, locus YNL067W, strain RPL9B, hits give low values 1.01 | S. cerevisiae deletion strains, locus YNL071W, strain lat1, hits give low values 0.961 | S. cerevisiae deletion strains, locus YNL128W, strain TEP1, hits give low values 1.01 | S. cerevisiae deletion strains, locus YNL153C, strain GIM3, hits give low values 1.01 | S. cerevisiae deletion strains, locus YNL175C, strain NOP13, hits give low values 1.02 | S. cerevisiae deletion strains, locus YNL197C, strain WHI3, hits give low values 1.01 | S. cerevisiae deletion strains, locus YNL209W, strain ssb2, hits give low values 0.985 | S. cerevisiae deletion strains, locus YNL224C, strain SQS1, hits give low values 1.02 | S. cerevisiae deletion strains, locus YNL233W, strain BNI4, hits give low values 0.999 | S. cerevisiae deletion strains, locus YNL248C, strain rpa49, hits give low values 0.974 | S. cerevisiae deletion strains, locus YNL250W, strain rad50, hits give low values 0.988 | S. cerevisiae deletion strains, locus YNL271C, strain bni1, hits give low values 0.989 | S. cerevisiae deletion strains, locus YNL298W, strain CLA4, hits give low values 1.01 | S. cerevisiae deletion strains, locus YNL307C, strain MCK1, hits give low values 0.996 | S. cerevisiae deletion strains, locus YNL322C, strain KRE1 (second series), hits give low values 0.968 | S. cerevisiae deletion strains, locus YNL322C, strain KRE1, hits give low values 1.01 | S. cerevisiae deletion strains, locus YNR049C, strain mso1, hits give low values 0.965 | S. cerevisiae deletion strains, locus YNR052C, strain pop2, hits give low values 1 | S. cerevisiae deletion strains, locus YOL006C, strain TOP1, hits give low values 1.06 | S. cerevisiae deletion strains, locus YOL012C, strain htz1 1 | S. cerevisiae deletion strains, locus YOL147C, strain pex11, hits give low values 1 | S. cerevisiae deletion strains, locus YOR001W, strain rrp6, hits give low values 0.97 | S. cerevisiae deletion strains, locus YOR061W, strain CKA2, hits give low values 1 | S. cerevisiae deletion strains, locus YOR069W, strain VPS5, hits give low values 1.01 | S. cerevisiae deletion strains, locus YOR070C, strain gyp1, hits give low values 1.02 | S. cerevisiae deletion strains, locus YOR080W, strain dia2, hits give low values 0.981 | S. cerevisiae deletion strains, locus YOR083W, strain WHI5 (second series), hits give low values 1.02 | S. cerevisiae deletion strains, locus YOR083W, strain WHI5, hits give low values 0.994 | S. cerevisiae deletion strains, locus YOR106W, strain vam3, hits give low values 0.972 | S. cerevisiae deletion strains, locus YOR136W, strain idh2, hits give low values 0.993 | S. cerevisiae deletion strains, locus YOR144C, strain elg1, hits give low values 0.992 | S. cerevisiae deletion strains, locus YOR184W, strain ser1, hits give low values 1 | S. cerevisiae deletion strains, locus YOR265W, strain rbl2, hits give low values 0.968 | S. cerevisiae deletion strains, locus YOR270C, strain vph1, hits give low values 0.995 | S. cerevisiae deletion strains, locus YOR290C, strain snf2, hits give low values 0.974 | S. cerevisiae deletion strains, locus YOR316C, strain cot1, hits give low values 1 | S. cerevisiae deletion strains, locus YPL051W, strain arl3, hits give low values 1 | S. cerevisiae deletion strains, locus YPL055C, strain LGE1, hits give low values 1.06 | S. cerevisiae deletion strains, locus YPL078C, strain atp4, hits give low values 0.963 | S. cerevisiae deletion strains, locus YPL106C, strain sse1, hits give low values 0.964 | S. cerevisiae deletion strains, locus YPL240C, strain hsp82, hits give low values 0.984 | S. cerevisiae deletion strains, locus YPL241C, strain CIN2, hits give low values 1.01 and 1 | S. cerevisiae deletion strains, locus YPR119W, strain clb2, hits give low values 0.988 | S. cerevisiae deletion strains, locus YPR141C, strain kar3, hits give low values 0.996 | S. cerevisiae deletion strains, locus YPR163C, strain tif3, hits give low values 1 | S. cerevisiae deletion strains, locus YPR167C, strain met16, hits give low values 0.996 | S. cerevisiae deletion strains, strain wtn01, hits give low values 0.983 | S. cerevisiae strains, strain wild type, hits give low values 1
